85 molecules from PubChem BioAssay AID602399 (Sanford-Burnham Center for Chemical Genomics, 2012) can be followed below.

In all, about 360,000 compounds went through this assay and about 2,800 (0.78%) were called active. The sample as a whole holds a higher share of actives than the screen did. Unmarked numbers belong to inactive results. Rule as the data show it: active = inhibition above about 26%; inactive = the rest.

This assay deals with Nicotinate-nucleotide adenylyltransferase NadD (Staphylococcus aureus N315). The assay can be described thus: inhibitors of S. aureus NadD, primary screen, biochemical, colorimetric, uHTS (AID 602399). The conditions noted are these: purified NadD enzyme, colorimetric absorbance read-out; at 20 µM; hits give high values.
As a reminder, the inhibition is the relative decrease from the control value, in per cent. For the molecule `COc1cccc(/C=C/c2ccc3ccccc3n2)c1OC(C)=O`, the inhibition was -5.51%.

On to `Cc1c(Cl)c([N+](=O)[O-])nn1CCCC(=O)NC(C)c1ccccc1` (stereo not given), for which the inhibition is 1.25%.

`Cc1ccc(-n2c(=O)cc(N3CCN(Cc4ccccc4)CC3)[nH]c2=O)cc1`: the inhibition is 4.3%.

`Cc1cc(N=Nc2ccc3ccccc3c2)ccc1O`: the inhibition was -20.6%.

Turning to `C=CCc1cccc2cc(C(=O)N3CCN(C(=O)OCC)CC3)c(=O)oc12`, the inhibition is -4.59%.

As to `O=C1OC(NC(=O)c2ccccc2)C(N2CCOCC2)=C1Cl` (stereo not given), the inhibition is -2.17%.

Consider `Cc1ccc(NC(=O)c2sc3nc(N)c(C#N)cc3c2N)cc1`, for which the inhibition is 12.7%.

On to `Cc1nn(-c2ccccc2)c(C)c1/C=N/NC(=O)CSc1nc2ccccc2c(=O)n1-c1ccccc1`, for which the inhibition is 30.2% (active).

Regarding `CCOC(=O)C1=C(C)c2ccccc2OC1C(=O)OCC` (stereo not given), the inhibition was -1.62%.

For `CC1C(=O)N(Cc2cn(Cc3ccco3)nn2)CCS(=O)(=O)N1Cc1ccc(-c2cccc(CO)c2)cc1` (stereo not given), the inhibition was -3.23%.

Consider `CCOc1ccc2nc(/N=C/c3nc(-c4ccccc4)oc3O)sc2c1`, for which the inhibition is 37% (active).

`O=C(N/N=C/c1ccoc1)c1ccc(Cl)cc1Cl`: the inhibition was -0.584%.

In the case of `CCn1c(=O)cc(SCC(=O)NCc2ccc3c(c2)OCO3)c2ccccc21`, the inhibition is 1.73%.

Take `O=C(COC(=O)c1ccccc1)Nc1ccccc1Sc1ccccc1`: the inhibition was -7.21%.

Regarding `NNC(=O)c1ccc(COCC(F)(F)C(F)F)cc1`, the inhibition was 0.345%.

Consider `COc1ccc(S(=O)(=O)N2CCC(C(=O)OCC(=O)c3ccccc3)CC2)cc1[N+](=O)[O-]`, for which the inhibition was -4.05%.

Turning to `CC(=O)c1ccc(N2C(=NC(=O)C(C)C)SC3CS(=O)(=O)CC32)cc1` (stereo not given), the inhibition is -3.55%.

For the molecule `Cc1ccc(NS(=O)(=O)c2ccc(N/N=C/c3ccccc3OCC(=O)O)c([N+](=O)[O-])c2)c(C)c1`, the inhibition was 37.4% (active).

Turning to `Cc1ccc2sc(NNC(=O)c3ccc4c(c3)OCCO4)nc2c1C`, the inhibition is 11.1%.

For `CCCSc1nc2[nH]ncc2c(=O)[nH]1`, the inhibition was 0.611%.

For `O=C(Nc1nnc(-c2ccc(Cl)cc2)o1)c1ccccc1Br`, the inhibition was 9.64%.

Consider `NC(=O)C1CC(=O)N(c2ccc(OCC(=O)NCc3ccccc3)cc2)C1` (stereo not given), for which the inhibition is 1.55%.

Regarding `O=C(COc1nc2ccccc2nc1N1CCOCC1)NCC(F)(F)F`, the inhibition is -2.03%.

`O=C1NC(O)CCN1C1CC(O)C(CO)O1` (stereo not given): the inhibition was -1.72%.

On to `NC(c1ccccc1)c1csc(NC(=O)Nc2cccc(C(F)(F)F)c2)n1` (stereo not given), for which the inhibition was 3.58%.

Regarding `O=C1/C(=C/c2coc3ccc(O)cc3c2=O)SC(=S)N1c1ccccc1`, the inhibition is 44.8% (active).

In the case of `COC(=O)c1ccc(COC(=O)c2cnccn2)cc1`, the inhibition is -0.176%.

In the case of `Cc1cc(C)c(C2C3=C(Nc4c2c(C)nn4-c2ccccn2)c2ccccc2C3=O)c(C)c1` (stereo not given), the inhibition is 33.2% (active).

Consider `Cc1nc(CC(=O)NNS(=O)(=O)c2ccc(F)c(Cl)c2)cs1`, for which the inhibition is -1.28%.

Take `Cc1ccc(C(=O)NNc2ncnc3ccccc23)cc1`: the inhibition is -2.31%.

For `O=C(CCc1ccccc1)Nc1ccc(NC(=O)C2CCCCC2)nc1`, the inhibition is -0.446%.

For the molecule `Cc1cccc(N=C2NC(=O)/C(=C/c3cn(C)c4ccccc34)S2)c1`, the inhibition was 37% (active).

As for `CC(=O)Nc1ccc(S(=O)(=O)N2CCN(S(=O)(=O)c3cccs3)CC2)cc1`, the inhibition was 0.0869%.

For `COc1ccc(OC)c(C(=O)c2coc3ccc(O)c(CN4CCOCC4)c23)c1`, the inhibition is 36.3% (active).

On to `Cc1[nH]c(N)nc(=S)c1CCCNc1ccccc1`, for which the inhibition is 4.24%.

Take `c1ccc2c(c1)OCCOCCOCCO2`: the inhibition is 1.98%.

As to `S=c1[nH]nc(Nc2ccccc2)s1`, the inhibition is 31% (active).

For the molecule `O=C(O)CCC(=O)NCc1ccc(C(=O)O)cc1`, the inhibition is -1.86%.

As for `C/C(N)=C(/C#N)C(=O)COC(=O)C1CCN(C(=O)c2ccc(Cl)cc2)CC1`, the inhibition was -7.06%.

For the molecule `CC1(OC(=O)C2CCCC2)C(=O)C=C2C=C(c3ccc(C#N)cc3)OC=C2C1=O` (stereo not given), the inhibition is 51.9% (active).

On to `COc1ccc([N+](=O)[O-])cc1NCC(=O)c1ccc(C)cc1`, for which the inhibition was 7.38%.

With `CCOC(=O)N1CCC(Nc2c(NCCN3CCN(c4cccc(Cl)c4)CC3)c(=O)c2=O)CC1`, the inhibition was -3.05%.

As for `CCN(CC)c1ccc(C(=O)NNC(=O)CCc2nc3ccccc3c(=O)[nH]2)cc1`, the inhibition is -1.03%.

Turning to `CC(=O)Nc1ccc(C(=O)Nc2nc(-c3cc(C)n(Cc4ccccc4)c3C)cs2)cc1`, the inhibition was 41.8% (active).

In the case of `CCOCCCN1C(=O)C2C(C(=O)Nc3ccc(OCC)cc3)C3C=CC2(O3)C1C(=O)NC1CCCCC1` (stereo not given), the inhibition is -6.7%.

Take `CCn1cc(C(=O)NCC2CCCO2)c(=O)c2cc(S(=O)(=O)N3CCCCC3)ccc21` (stereo not given): the inhibition is 8.79%.

As for `O=c1c([N+](=O)[O-])cccn1Cc1ccc(F)cc1Cl`, the inhibition is -2.47%.

Turning to `O=C(Nc1nc2ccc([N+](=O)[O-])cc2s1)c1ccc(S(=O)(=O)N2CCCc3ccccc32)cc1`, the inhibition is 34.4% (active).

Turning to `CC(OC(=O)c1ccccc1N1C(=O)C2C3CCC(C3)C2C1=O)C(=O)c1ccccc1` (stereo not given), the inhibition is -5.61%.

As for `CCCCCOC(=O)C1=C(C)Nc2nnnn2C1c1ccc(OC)c(OC)c1OC` (stereo not given), the inhibition is -2.88%.

For the molecule `CCOc1ccc(S(=O)(=O)N(CC(=O)NCC(F)(F)F)Cc2ccco2)cc1`, the inhibition was -2.92%.

Consider `CCN(CC)c1ccc(NC(=O)CN2C(=O)NC3(CCc4ccccc43)C2=O)cc1` (stereo not given), for which the inhibition is -4.85%.

On to `CC(=O)NC(Cc1c[nH]c2ccccc12)C(=O)NCCc1ccccc1` (stereo not given), for which the inhibition is -5.17%.

With `S=c1[nH]nc(-c2cc(-c3ccccc3)n[nH]2)n1/N=C/c1c2ccccc2cc2ccccc12`, the inhibition was 49.4% (active).

For the molecule `O=C(COC(=O)/C=C/c1cccc(Cl)c1)NCCc1ccccc1`, the inhibition was -11.9%.

In the case of `CC1=C(C)CC2C(=O)N(c3cccc4ccccc34)C(=O)C2C1` (stereo not given), the inhibition was -0.224%.

As for `C[C@H](CO)N1C[C@H](C)[C@H](CN(C)C(=O)Nc2ccc(C(F)(F)F)cc2)Oc2c(NC(=O)c3ccncc3)cccc2C1=O`, the inhibition was 34% (active).

Regarding `COc1ccc(S(=O)(=O)N/N=C\c2ccc(OC)c(COc3ccc(C)cc3[N+](=O)[O-])c2)cc1`, the inhibition was 18.5%.

On to `Cn1c(N)c(C(=O)COC(=O)c2cccc(S(=O)(=O)N3CCOCC3)c2)c(=O)n(C)c1=O`, for which the inhibition is -4.47%.

Turning to `Nc1cccc(-c2cc(-c3ccccc3)nc(-c3cccc(N)c3)n2)c1`, the inhibition is 13.8%.

For the molecule `Cc1occc1C(=O)NC1CCCN(Cc2ccc(CC(C)C)cc2)C1` (stereo not given), the inhibition is -6.31%.

Take `Cc1ccc(Cn2c(=N)c(S(=O)(=O)c3ccc(C)cc3)cc3c(=O)n4ccccc4nc32)cc1`: the inhibition was 35.5% (active).

In the case of `Cc1cc(N2C(=O)C(O)=C(C(=O)c3ccc(C)o3)C2c2ccc(OCc3ccccc3)cc2)no1` (stereo not given), the inhibition was 58.6% (active).

Turning to `COc1ccc(CC(=O)Nc2c3c(nn2-c2cccc(Cl)c2)CS(=O)C3)cc1` (stereo not given), the inhibition was 5.19%.

Regarding `CCOC(=O)c1sc(=NC(=O)c2ccc(Br)cc2)n(C)c1C`, the inhibition is -0.0934%.

With `C[C@H]([C@@H](O)[C@@H](O)[C@@H](C)C(C)(C)C)[C@H]1CC[C@H]2C3CC[C@H]4C[C@H](OS(=O)(=O)O)[C@@H](OS(=O)(=O)O)C[C@]4(C)[C@H]3CC[C@]12C` (stereo not given in full), the inhibition is 11.9%.

Turning to `N#Cc1ccc(CSc2ncccn2)cc1`, the inhibition is -1.45%.

Consider `CCOc1ccc2[nH]c(=O)c(CN(Cc3nnnn3CCc3ccccc3)CC3CCCO3)cc2c1` (stereo not given), for which the inhibition was 0.283%.

As to `O=C(c1cccc(F)c1)N1CCN(c2ccc([N+](=O)[O-])c(N3CCCCC3)c2)CC1`, the inhibition was -9.3%.

Regarding `O=C1CCC(C(=O)N2CCN(c3ccccc3Cl)CC2)CN1CC1CCCCC1` (stereo not given), the inhibition was 5.68%.

Turning to `CCOc1cc(/C=C2\C(=N)N3N=C(C)SC3=NC2=O)ccc1OCCOc1ccccc1`, the inhibition is 22.4%.

On to `CC(C)(C)c1ccc(C(=O)N2CCC(C(=O)N3CCCCC3)CC2)cc1`, for which the inhibition is -0.861%.

As to `COc1ccc(-c2nn(-c3ccccc3)cc2/C=N/Nc2ccccn2)cc1OC`, the inhibition is 30.9% (active).

As to `CCCc1nc(SCC(=O)Nc2ccccc2OC)c2c(=O)n(C)c(=O)n(C)c2n1`, the inhibition is -1.01%.

On to `Cc1ccc(C(=O)NN(CCC#N)C2=NS(=O)(=O)c3ccccc32)cc1`, for which the inhibition is 2.03%.

In the case of `O=C1CC2(CC(c3ccc(Cl)cc3)=NO2)C(=O)N1c1ccccc1` (stereo not given), the inhibition is -6.96%.

On to `CCCCCCCC1(C)NC(=O)N(CC(=O)Nc2cc(C)on2)C1=O` (stereo not given), for which the inhibition was -7.34%.

Take `O=C(CCC(=O)N1CCCC1)Nc1ccc([N+](=O)[O-])cc1`: the inhibition is -6.64%.

On to `Cc1ccc(C(=O)NNC(=O)CSc2nnc3ccccn23)cc1`, for which the inhibition is -1.33%.

Regarding `O=C1CCCN2N=C(SCC(=O)Nc3ccc(Br)cc3)SC2=N1`, the inhibition is 0%.

Take `O=Cc1cn(-c2ccccc2)nc1-c1ccccn1`: the inhibition was -0.605%.

As for `CC(C)Oc1ccc(CCc2nnc(SCC(=O)O)n2-c2ccccc2)cc1`, the inhibition was -4.23%.

`COc1cccc(/C=C/C(=O)Nc2ccc3c(c2)OCCO3)c1`: the inhibition was -5.58%.

Regarding `CC(C)C(=O)Nc1c2c(nn1-c1ccccc1)CSC2`, the inhibition was -1.75%.

Turning to `COc1ccc2[nH]c(=O)c(CN(Cc3nnnn3CCc3ccccc3)CC3CCCO3)cc2c1` (stereo not given), the inhibition is 14.2%.
